Only some compounds are listed: those with a hit (about 9.9% of all), similar ones and a draw of the others.
Tau fibril FP: qHTS for Inhibitors of Tau Fibril Formation, Fluorescence Polarization. Microtubule-associated protein tau (Homo sapiens), P10636. K18 P301L tau heparin fibrillization, Alexa594 FP, 6 h. Potency, µM (top dose mostly 57.7 µM), for the others: top-dose activity, negative = inhibition, hits mostly inhibitors. 280,000 compounds, 0.39% hits; active = well fitted curve in the direction sought with a large enough effect; inconclusive = small, poorly fitted or top-dose-only effect, or another doubt; inactive = no such curve, though single readings can be large; an effect the other way counts as inactive or inconclusive; also: nearly all actives have a fitted effect of over 55% in size
Target sequence (P10636 561-689 P618L limits assumed): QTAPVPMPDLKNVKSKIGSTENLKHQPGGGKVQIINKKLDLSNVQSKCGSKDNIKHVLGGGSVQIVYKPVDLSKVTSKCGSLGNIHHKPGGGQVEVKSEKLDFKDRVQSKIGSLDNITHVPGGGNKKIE
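K18 P301L tau (15 uM unlabeled/0.24 uM Alexa 594-labeled, final) + compound + heparin 20 uM final; 100 mM NaOAc pH 7; 6 hr 37 C; ThT 30 uM final added, 1 hr RT; FP ex 555/em 632 nm.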
Tau fibril ThT: qHTS for Inhibitors of Tau Fibril Formation, Thioflavin T Binding. recombinant tau K18 P301L, heparin-induced fibrillization, ThT fluorescence. 270,000 compounds, 2.1% hits. Potency, µM (top dose mostly 57.4 µM), for the others: top-dose activity, negative = inhibition, actives largely listed as inhibitors. AID 1460, 2008; active = well fitted curve in the direction sought with a large enough effect; inconclusive = small, poorly fitted or top-dose-only effect, or another doubt; inactive = no such curve, though single readings can be large; an effect the other way counts as inactive or inconclusive; also: nearly all actives have a fitted effect of over 55% in size
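Using a mix of unlabeled (15 uM) and Alexa 594-labeled (0.24 uM) tau K18 P301L, heparin-triggered fibrillization over 6 hr at 37 C was scored by ThT fluorescence.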
HPGD inh: qHTS Assay for Inhibitors of HPGD (15-Hydroxyprostaglandin Dehydrogenase); 150,000 compounds, 4.3% hits; 15-hydroxyprostaglandin dehydrogenase [NAD(+)] (Homo sapiens), P15428; purified HPGD, NADH fluorescence kinetic, PGE2 substrate; Potency, µM, without a hit: top-dose activity change, negative = inhibition, hits mostly inhibitors
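NADH formation kinetics: reaction with 30 uM PGE2 and 1 mM NAD+ (final), 20 nM enzyme, Tris-HCl pH 8 with Tween 20, after 15 min compound preincubation at room temperature. Fluorescence change, last versus first of five reads.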
KDM4E inh: qHTS Assay for Inhibitors of Human Jumonji Domain Containing 2E (JMJD2E); 230,000 compounds, 1.6% hits; JMJD2E catalytic domain, FDH-coupled NADH fluorescence (FDH is formaldehyde dehydrogenase); AID 2147, 2009; Potency, µM (series often up to 57.1 µM), without a hit: at the highest dose activity change, negative = inhibition, usual class: inhibitors;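 also: 0% = wells with enzyme and -100% = buffer wells without enzyme; nearly all actives have a fitted effect of over 50% in size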
Target sequence (B2RXH2 1-337 limits assumed): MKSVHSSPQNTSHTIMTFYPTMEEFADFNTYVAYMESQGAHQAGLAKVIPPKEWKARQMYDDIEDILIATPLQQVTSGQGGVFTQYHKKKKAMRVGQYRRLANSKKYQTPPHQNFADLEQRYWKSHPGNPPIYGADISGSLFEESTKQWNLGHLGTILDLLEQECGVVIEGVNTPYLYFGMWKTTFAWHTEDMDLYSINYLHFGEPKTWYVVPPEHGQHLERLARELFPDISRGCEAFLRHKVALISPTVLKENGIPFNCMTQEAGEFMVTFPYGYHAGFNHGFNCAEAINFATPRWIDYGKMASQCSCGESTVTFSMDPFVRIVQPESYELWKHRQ
Tau fluor counter: Counterscreen qHTS for Inhibitors of Tau Fibril Formation, Fluorescence Polarization. 280,000 compounds, 0.93% hits. tau K18 P301L (four-repeat tau fragment) Alexa594 fluorescence, heparin fibrillization. Potency, µM (doses to about 57.7 µM), without a hit: at the top dose activity change, negative = decrease; active = well fitted curve in the direction sought with a large enough effect; inconclusive = small, poorly fitted or top-dose-only effect, or another doubt; inactive = no such curve, though single readings can be large; an effect the other way counts as inactive or inconclusive; also: nearly all actives have a fitted effect of over 55% in size
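Human K18 P301L tau (15 uM unlabeled plus 0.24 uM Alexa 594-labeled, final) in 100 mM sodium acetate pH 7 was mixed with compound and 20 uM heparin and incubated 6 hr at 37 C.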
ALDH1A1 inh: qHTS Assay for Inhibitors of Aldehyde Dehydrogenase 1 (ALDH1A1) | Potency, µM (titrated, usually from 75.3 µM), for the others: at the highest dose activity, negative = inhibition, most hits filed as inhibitors | Aldehyde dehydrogenase 1A1 (Homo sapiens), P00352 | Purified ALDH1A1, NADH fluorescence, propionaldehyde substrate | AID 1030, 2008 | 220,000 compounds, 7.3% hits;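 also: plate controls were no enzyme wells and a reference inhibitor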
* hit, by the source's call; ? = inconclusive; · = not tested or not shown; [ ] = dose if it differs, or a comment. Unless noted, calls follow the shape of the dose curve; as a rule, active = well fitted inhibition curve with a large enough effect (not every such curve was filed as active); inconclusive = small, poorly fitted or top-dose-only effect, or another doubt; inactive = no such curve, though single readings can be large or run the other way. Unless noted, % is scaled to controls: 0 for no effect and ±100 for the full control effect; potency is read from the fitted curve at half-maximal effect.

SMILES	Tau fibril FP	Tau fibril ThT	HPGD inh	KDM4E inh	Tau fluor counter	ALDH1A1 inh
O=C1NC(c2cc(Cl)cc([N+](=O)[O-])c2O)Nc2ccccc21 (stereo unspecified)	6%	7.1µM*	·	-14%	-29%	?
CCOC(=O)C1=C(C)OC(N)=C(C#N)C1c1cccs1 (stereo unspecified)	?	-17%	·	?	-13%	?
CC(C)(C)c1ccc(C(=O)N2CCC(C(=O)NCCC3=CCCCC3)CC2)cc1	4%	-20%	1%	-9%	-5%	10µM*
CCCOC(=O)c1ccc(NC(=O)c2c(Cl)ccc(Cl)c2OC)cc1	1%	-8%	-8%	-5%	-23%	?
Cc1noc(C)c1COC(=O)CCCOc1ccc(Cl)cc1Cl	2%	-18%	18µM*	6%	-8%	14%
O=C(Nc1ccc(C(=O)N2CCCC2)cc1)c1ccc2c(c1)OCO2	3%	?	6.3µM*	-2%	-7%	?
O=C(Nc1ccccc1C(=O)O)c1cncc(Br)c1	2%	-5%	-26%	-3%	-3%	14µM*
CN(C)c1ccc(/C=C(\C#N)C(=O)c2ccccc2)cc1	-10%	?	·	9%	?	7.1µM*
CCOC(=O)C1C(=O)OC2(CCCCC2)C1C(=O)OCC (stereo unspecified)	8%	-4%	-12%	0%	-7%	?
O=c1oc2ccccc2c(O)c1CN1CCCCC1	7%	1%	-27%	4%	3%	14µM*
CC1(C)Cc2nc3sc4c(=O)n(Cc5ccccc5)cnc4c3cc2CS1	?	-4%	?	-1%	-24%	?
CCCn1c2ccccc2c2cnn(CC(=O)N(CCCOC)Cc3ccco3)c(=O)c21	8%	-7%	·	·	1%	·
COc1cccc(-c2cncnc2NCc2ccccc2)c1	1%	?	14µM*	0%	-5%	?
CCC(C(=O)O)N1C(=O)/C(=C/c2cccn2C)SC1=S (stereo unspecified)	7%	13µM*	?	-24%	-1%	-1%
Cc1cc2cc(CN(Cc3ccc4c(c3)OCO4)Cc3nnnn3C3CCCC3)c(=O)[nH]c2cc1C	-4%	-13%	-26%	-14%	-6%	22µM*
Cc1ccc(NC(=O)CC2SC3=NCCCN3C2=O)c(C)c1 (stereo unspecified)	4%	?	-12%	-4%	-6%	1µM*
CN(/N=C/c1ccc(O)cc1O)c1nc(-c2ccccc2)cc(-c2ccccc2)n1	?	?	-3%	-4%	14µM*[quencher]	10%
CCSc1nc(=S)cc(C)[nH]1	?	?	·	-3%	-18%	28µM*
Cc1cccc(OCCC(=O)NCC(=O)Nc2cccc(C)c2C)c1	6%	1%	1%	1%	0%	-2%
COc1ccc(/C=C2\SC(=NCc3ccccc3)NC2=O)cc1	2%	4%	?	0%	1%	-8%
COc1cc(NC(=O)c2ccccc2)c(OC)cc1NC(=O)CN1CCN(c2ccccn2)CC1	?	?	-20%	-25%	?	16µM*
Cc1ccc(CN2CCN(Cc3ccc(C)o3)[C@@H](C)C2)o1	·	·	-6%	·	·	5%[13.5 µM]
CCN(CC)C1=CC(=O)OC12CCCCC2	-2%	3%	35µM*	-2%	-2%	14µM*
COc1ccc(C2c3c(oc4cc(C)cc(C)c4c3=O)C(=O)N2Cc2ccco2)cc1OC (stereo unspecified)	-3%	9%	·	·	10%	·
COc1ccc(-c2csc(NC(=O)C3COc4ccccc4O3)n2)cc1OC (stereo unspecified)	-5%	?	·	0%	?	?
SMILES	Tau fibril FP	Tau fibril ThT	HPGD inh	KDM4E inh	Tau fluor counter	ALDH1A1 inh
O=C(CSc1ccc(Cl)cc1Cl)N1CCC(c2nc3ccccc3s2)CC1	5%	?	-6%	-1%	-17%	-17%
COc1ccc(OCC(=O)Nc2ccc(C)c(S(=O)(=O)N(C)C)c2)cc1	-2%	-4%	·	-17%	-11%	28µM*
COc1ccc(-c2nnc(SCCOc3ccccc3C)o2)cc1OC	-9%	14%	·	·	-15%	·
CCOC(=O)c1ccc(N2C(=O)CC(N3CCN(Cc4ccccc4)CC3)C2=O)cc1 (stereo unspecified)	4%	2%	-4%	2%	0%	28µM*
CCOC(=O)CSc1nc2ccc(NC(=O)COc3ccccc3C)cc2s1	-12%	-17%	·	·	-16%	·
Cc1cc(C)n(Cc2ccccc2)c(=O)c1S(=O)(=O)c1ccccc1	2%	9%	-5%	-6%	7%	?
CCN(CC)c1ccc(/C=N/n2c(C)cc(C)cc2=O)cc1	0%	?	?	?	-16%	7.9µM*
O=C(CSCc1ccc(Cl)cc1)Nc1ccccc1O	10%	-6%	·	0%	-12%	-2%
CN1C(=O)/C(=C/c2ccccc2OCc2ccccc2)NC1=S	?	-13%	11µM*	-4%	-26%	?
Cc1cccc(NC(=O)CN2C(=O)N/C(=C/c3cc(C)n(C)c3C)C2=O)c1	5%	?	·	32µM*	?	-2%
O=C(N/N=C/c1ccc(Br)o1)c1ccc2c(c1)OCCO2	8%	?	-20%	?	-9%	-9%
CC1(C)CC(=O)C(=Cc2cn(CCC#N)nc2-c2ccc(F)cc2)C(=O)C1	-13%	?	20µM*	0%	2%	-1%
Cc1cccc(NC2=CC(c3cccc(Br)c3)N(c3cccc(C)c3)C2=O)c1 (stereo unspecified)	-6%	-11%	·	·	-13%	·
Cc1cc(C)n2nc(SCN3C(=O)c4ccccc4C3=O)nc2n1	-2%	3%	22µM*	4%	-1%	?
CCC(C)NC(=O)C1=CC(c2ccc3c(c2)OCO3)=NS(=O)(=O)N1C (stereo unspecified)	-13%	?	·	·	-10%	·
CNC(=S)N(CCc1c(C)[nH]c2ccc(Cl)cc12)Cc1cccs1	?	-12%	·	14%	16µM*[quencher]	?
